The supplement of paper PMC8728848
The entries come from a sample that favours the strongest signals as a whole.

Experiments:
Experiment in all cases: glycan array binding signal (z-score within array); higher = stronger binding
Conditions in all cases: glycan notation: IUPAC condensed, linker removed
[1] = target: GlcNAc(b1-4)GlcNAc(b1-4)GlcNAc(b1-4)GlcNAc(b1-4)GlcNAc(b1-4)GlcNAc
Outline: (§1)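 Negative Z-scores can be read as non-binding. The Z-score is calculated within each array and then averaged across arrays of one protein sequence at different concentrations or buffers and across linkers. Arrays, 3228 in all, were curated from the Consortium for Functional Glycomics database and kept only where the protein sequence was available.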

[2] = target: GlcNAc6S(b1-3)Gal(b1-4)GlcNAc
Outline: as §1

[3] = target: Man(a1-2)Man(a1-3)[Man(a1-2)Man(a1-6)]Man(a1-6)[Man(a1-2)Man(a1-2)Man(a1-3)]Man
Outline: as §1

[4] = target: Man(a1-3)[Man(a1-6)]Man(b1-4)GlcNAc(b1-4)[Fuc(a1-6)]GlcNAc
Outline: as §1

Neu5Ac(a2-3)Gal = target: Neu5Ac(a2-3)Gal
Outline: as §1

[5] = target: Neu5Ac(a2-3)Gal(b1-3)GalNAc
Outline: as §1

[6] = target: Neu5Ac(a2-3)Gal(b1-4)GlcNAc(b1-2)Man(a1-3)[Neu5Ac(a2-3)Gal(b1-4)GlcNAc(b1-2)Man(a1-6)]Man(b1-4)GlcNAc(b1-4)[Fuc(a1-6)]GlcNAc
Outline: as §1

[7] = target: Neu5Ac(a2-3)Gal(b1-4)GlcNAc(b1-3)Gal(b1-4)GlcNAc(b1-3)[Neu5Ac(a2-3)Gal(b1-4)GlcNAc(b1-3)Gal(b1-4)GlcNAc(b1-6)]GalNAc
Outline: as §1

[8] = target: Neu5Ac(a2-3)Gal6S(b1-4)[Fuc(a1-3)]GlcNAc
Outline: as §1

[9] = target: Neu5Ac(a2-3)[GalNAc(b1-4)]Gal(b1-4)GlcNAc
Outline: as §1

[10] = target: Neu5Ac(a2-6)Gal(b1-4)GlcNAc
Outline: as §1

[11] = target: Neu5Ac(a2-6)Gal(b1-4)GlcNAc(b1-6)[Gal(b1-3)GlcNAc(b1-3)]Gal(b1-4)Glc
Outline: as §1

[12] = target: Neu5Ac(a2-8)Neu5Ac(a2-8)Neu5Ac(a2-8)Neu5Ac(a2-3)[GalNAc(b1-4)]Gal(b1-4)Glc
Outline: as §1

[13] = target: Neu5Ac9Ac(a2-3)Gal(b1-4)GlcNAc
Outline: as §1

[14] = target: Neu5Gc(a2-3)Gal(b1-3)GlcNAc
Outline: as §1

B1: R2-fiber (Pseudomonas aeruginosa), Q9S576 (protein)
chain: HHHHHHKVAKDLVVSLAYQVRTEDGVLVDESPVSAPLDYLHGHGSLISGLETALEGHEVGDKFDVAVGANDAYGQYDENLVQRVPKDVFMGVDELQVGMRFLAETDQGPVPVEITAVEDDHVVVDGNHMLAGQNLKFNVEVVAIREATEEELAHGHVHGAHDHHHDHDHDGCCGGHGHDHGHEHGGEGCCGGKGNGGCGCHENLYFQGVTAGMALAATDIPGLDASKLVSGVLAEQRLPVFARGLATAVSNSSDPNTATVPLMLTNHANGPVAGRYFYIQSMFYPDQNGNASQIATSYNATSEMYVRVSYAANPSIREWLPWQRCDIGGSFTKEADGELPGGVNLDSMVTSGWWSQSFTAQAASGANYPIVRAGLLHVYAASSNFIYQTYQAYDGESFYFRCRHSNTWFPWRRMWHGGDFNPSDYLLKSGFYWNALPGKPATFPPSAHNHDVGQLTSGILPLARGGVGSNTAAGARSTIGAGVPATASLGASGWWRDNDTGLIRQWGQVTCPADADASITFPIPFPTLCLGGYANQTSAFHPGTDASTGFRGATTTTAVIRNGYFAQAVLSWEAFGR
- glycan array binding signal (z-score) [1]: -0.525
- glycan array binding signal (z-score) [2]: -0.144
- glycan array binding signal (z-score) [3]: -0.717
- glycan array binding signal (z-score) [4]: -0.775
- glycan array binding signal (z-score) (Neu5Ac(a2-3)Gal): 2.35
- glycan array binding signal (z-score) [5]: -0.092
- glycan array binding signal (z-score) [6]: 5.23
- glycan array binding signal (z-score) [7]: -0.406
- glycan array binding signal (z-score) [8]: 5.49
- glycan array binding signal (z-score) [9]: -0.151
- glycan array binding signal (z-score) [10]: 3
- glycan array binding signal (z-score) [11]: 0.031
- glycan array binding signal (z-score) [12]: 0.115
- glycan array binding signal (z-score) [13]: -1.16
- glycan array binding signal (z-score) [14]: -0.167
